# Laboratory results published in PubChem BioAssay AID1671192 (National Center for Advancing Translational Sciences (NCATS), 2021).
# Records with an inconclusive call do not appear. Calls of active or inactive are those of the source. Calls follow the shape of the dose curve; as a rule, active = well fitted curve in the direction sought with a large enough effect; inconclusive = small, poorly fitted or top-dose-only effect, or another doubt; inactive = no such curve, though single readings can be large or run the other way.
# Molecular target: Polyunsaturated fatty acid lipoxygenase ALOX15 (Homo sapiens) (UniProt P16050)
# Test: Counterscreen qHTS for inhibitors of human arachidonate 12S-lipoxygenase (ALOX12): ALOX15 Assay
# Conditions: purified ALOX15 enzyme activity; series mostly up to 110 µM
# In short: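 Purified human ALOX15 (15hLO-1) at 40 nM in 25 mM HEPES, 0.01% Triton X-100, pH 7.5, preincubated with compound 15 min at RT. Then 50 uM arachidonic acid for 30 min; hydroperoxide detected by Fe-xylenol orange as the 573/405 nm absorbance ratio.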
# Sequence of Polyunsaturated fatty acid lipoxygenase ALOX15 (Homo sapiens) (P16050 whole entry, looked up): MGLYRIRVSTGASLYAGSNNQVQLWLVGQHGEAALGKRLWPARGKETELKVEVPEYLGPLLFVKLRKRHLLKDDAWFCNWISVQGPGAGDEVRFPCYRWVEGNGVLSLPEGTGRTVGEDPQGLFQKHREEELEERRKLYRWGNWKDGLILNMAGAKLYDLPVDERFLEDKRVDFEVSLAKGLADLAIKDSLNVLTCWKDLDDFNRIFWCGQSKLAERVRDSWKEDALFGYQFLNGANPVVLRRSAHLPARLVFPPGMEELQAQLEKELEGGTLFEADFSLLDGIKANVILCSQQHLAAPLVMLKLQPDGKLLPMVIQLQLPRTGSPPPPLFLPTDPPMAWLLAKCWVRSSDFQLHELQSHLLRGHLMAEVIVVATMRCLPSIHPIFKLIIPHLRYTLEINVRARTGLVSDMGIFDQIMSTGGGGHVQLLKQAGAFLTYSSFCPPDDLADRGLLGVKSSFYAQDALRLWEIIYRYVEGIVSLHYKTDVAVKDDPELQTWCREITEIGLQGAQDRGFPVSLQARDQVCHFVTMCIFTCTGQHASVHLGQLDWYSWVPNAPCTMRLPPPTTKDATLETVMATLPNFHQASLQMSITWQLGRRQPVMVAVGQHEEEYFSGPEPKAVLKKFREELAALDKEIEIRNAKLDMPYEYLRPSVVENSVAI
row,SMILES,outcome
1,O=C(c1ccc(C(F)(F)F)cc1)N1CC(Oc2ccc3c(c2)OCO3)C1,inactive
2,O=C(C1CCCC1)N1Cc2ccccc2CC2(CCCN(CC3CCNC3)C2)C1 (stereo not drawn),inactive
3,Cc1ccc2nc(C3CCN(Cc4ccc(-c5cccs5)cc4)CC3)[nH]c(=O)c2c1,inactive
4,CC(=O)N1CCn2cc(C(=O)N3CCOCC3)nc2C1,inactive
5,CCNc1ncnc2c1CN(C1CCCNC1)C(=O)CN2C (stereo not drawn),inactive
6,CN1CC(=O)N(C2CCCNC2)Cc2c(NC3CCCCC3O)ncnc21 (stereo not drawn),inactive
7,O=Cc1cccc(N2CCN(C(=O)c3ccncc3)CC2=O)c1,inactive
8,O=C1NC(=NC2CCCC2)C2(CCN(CC3CCCCC3)CC2)N1c1cc(F)cc(F)c1,inactive
9,COc1ccc(OC2CN(Cc3cccc4ccccc34)C2)cc1,inactive
10,CN1CC(=O)N(C2CCCNCC2)Cc2c(NCCCO)ncnc21 (stereo not drawn),inactive
11,CN1CC(=O)N(C2CCCNC2)Cc2c1ncnc2N1CCN(Cc2ccccc2)CC1 (stereo not drawn),inactive
12,CCC(=O)N1Cc2ccccc2CC2(CCN(CC3CCNC3)C2)C1 (stereo not drawn),inactive
13,O=C(O)CCC(=O)N1Cc2ccccc2CC2(CCCN2Cc2ccccc2)C1 (stereo not drawn),inactive
14,O=C1NCc2ccccc2CC12CCN(Cc1cccc3ccccc13)C2 (stereo not drawn),inactive
15,NCCCC(=O)N1CCC2(CC1)CN(C(=O)Cc1ccc(Cl)cc1)CCO2,inactive
16,CCN1CCCCC12Cc1ccccc1CN(C(=O)C1CCN(C)CC1)C2 (stereo not drawn),inactive
17,O=C(O)c1cccc(-c2cncc(C(=O)O)c2)c1,inactive
18,c1ccc2c(CN3CC(Oc4ccc5c(c4)OCO5)C3)cccc2c1,inactive
19,COc1ccc(NCCN2CCCC2)cc1,inactive

row,SMILES,outcome
1,CN(C)C(=O)N1CCCC(c2nnc3n2CCNC3)C1 (stereo not drawn),inactive
2,COc1ccc(N2CC3CCC(C2)N3C(=O)NC(C)C)cc1,inactive
3,Cc1ccc(-c2cccc(CN3CCCC(c4nc5ccc(F)cc5c(=O)[nH]4)C3)c2)c(C)c1 (stereo not drawn),inactive
4,O=C1NCc2ccccc2CC12CCN(Cc1cccc(OC(F)(F)F)c1)C2 (stereo not drawn),inactive
5,COc1ccc(-c2cc(C(=O)NC3CC3)c3c(C)nn(-c4ccccc4)c3n2)cc1,inactive
6,O=C1Nc2ccccc2CN(CC2CC2)C12CCNCC2,inactive
7,O=C1NCc2ccccc2CC12CCCN(CCCc1ccccc1)C2 (stereo not drawn),inactive
8,Cc1ccc2nc(C3CCCN(Cc4ccccc4)C3)[nH]c(=O)c2c1 (stereo not drawn),inactive
9,CN1CC(=O)N(C2CCNC2)Cc2c(NCCc3cccc(F)c3)ncnc21 (stereo not drawn),inactive
10,CC(=O)Nc1ccc(CN2CC3(C2)C(=O)Nc2ccccc23)cc1,inactive
11,O=C(c1ccccc1F)N1CCn2c(nnc2C2CCNCC2)C1,inactive
12,c1ccc2c(c1)COC1(CCNC1)CN2CC1CCCC1 (stereo not drawn),inactive
13,CN1CC(=O)N(C2CCCNCC2)Cc2c(NCc3cccs3)ncnc21 (stereo not drawn),inactive
14,O=C(Nc1ccc(F)cc1)c1c[nH]c2cccnc12,inactive
15,C[S+](=O)([O-])N1CC2(CCN(Cc3ccc(Cl)cc3)C2)Cc2ccccc21 (stereo not drawn),inactive
16,Cc1ccc(-c2ccc(CN)cc2)cc1Cl,inactive
17,Nc1ccccc1CN1CCCC2(Cc3ccccc3CNC2=O)C1 (stereo not drawn),inactive
18,Cc1cc(C(=O)NC2CC2)c2c(C3CCNCC3)noc2n1,inactive
19,FC(F)(F)c1cccc(C2=NOC3(CCN(Cc4ccccc4)C3)C2)c1 (stereo not drawn),inactive
